From PubChem BioAssay
Activity calls are given as the source filed them.

Tests used:
Albumin (Bos taurus) = Albumin (Bos taurus) (UniProt P02769); assay: bovine serum albumin binders on microarray, profiling panel, artefact control for SMM control protein annotation, biochemical, small-molecule microarray, Alexa647 label, 635/667 nm fluorescence (AID 1118); conditions: BSA-A647 binding, fluorescence 635 nm, higher = more signal;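 also: score merges 667 nm emission intensity and signal-to-noise per printed compound spot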
Chain of Albumin (Bos taurus) (P02769 whole entry, looked up): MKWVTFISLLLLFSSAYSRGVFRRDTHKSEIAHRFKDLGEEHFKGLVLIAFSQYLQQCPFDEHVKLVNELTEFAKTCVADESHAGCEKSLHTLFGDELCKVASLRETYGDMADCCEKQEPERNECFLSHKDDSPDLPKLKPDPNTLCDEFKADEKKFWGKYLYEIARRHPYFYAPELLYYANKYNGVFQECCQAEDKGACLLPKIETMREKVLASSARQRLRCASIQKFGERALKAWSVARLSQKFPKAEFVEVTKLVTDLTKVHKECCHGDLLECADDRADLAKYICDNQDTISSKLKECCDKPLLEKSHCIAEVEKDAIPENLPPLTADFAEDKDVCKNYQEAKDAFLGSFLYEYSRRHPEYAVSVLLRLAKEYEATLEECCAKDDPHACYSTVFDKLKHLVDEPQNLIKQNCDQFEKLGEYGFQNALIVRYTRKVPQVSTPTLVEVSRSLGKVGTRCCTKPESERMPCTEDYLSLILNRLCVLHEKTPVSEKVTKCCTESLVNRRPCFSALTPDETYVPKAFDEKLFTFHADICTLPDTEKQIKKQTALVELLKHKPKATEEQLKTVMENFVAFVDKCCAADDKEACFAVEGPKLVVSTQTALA

[1] = small-molecule microarray binders of probe aXIP, primary screen, biochemical, NeuroSMM set, 635/667 nm fluorescence (AID 1119); conditions: higher = more signal, called active from +8 up or from −8 down;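 also: probe is the protein aXip251-270 applied at 1 µg/mL to compound-printed slides; binding of probe to printed compounds measured as 667 nm fluorescence plus signal to noise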
[2] = small-molecule binders of probe aNOTCH3, primary screen, biochemical, small-molecule microarray, 635/667 nm fluorescence (AID 1120); conditions: higher = more signal;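 also: probe is a biotin-tagged antibody raised against NOTCH3 rather than NOTCH3 protein; score merges spot fluorescence near 667 nm with spot signal to noise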
[3] = small-molecule binders of probe aNOTCH2, primary screen, biochemical, small-molecule microarray, 635/667 nm fluorescence (AID 1121); conditions: higher = more signal;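 also: score merges feature fluorescence read at 667 nm with its signal to noise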
[4] = target: Carbonic anhydrase 2 (Homo sapiens) (UniProt P00918); assay: CAII small-molecule binders, profiling panel, biochemical, small-molecule microarray, Alexa647-labelled CAII (AID 1122); conditions: CAII-A647 binding fluorescence, higher = more signal
[5] = COS7 lysate on small-molecule microarray, probe aHis, 635 nm (AID 1123); conditions: COS7 cell lysate, fluorescence, higher = more signal;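 also: z-score combines 667nm fluorescence intensity with signal-to-noise per printed compound spot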
[6] = compound binding in COS7 lysate, probe aLAP1, primary screen, cell lysate, small-molecule microarray (AID 1124); conditions: probe aLAP1, fluorescence, higher = more signal;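 also: lysate comes from COS7 cells expressing LAP1 and is applied at 0.3 µg/mL; score merges spot fluorescence near 667 nm with signal-to-noise over triplicate slides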
Sam68 (KHDRBS1) = assay: Sam68 small-molecule binders, primary screen, biochemical, small-molecule microarray, 635 nm fluorescence (AID 1125); conditions: small-molecule microarray binding, higher = more signal;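 also: score merges 667 nm channel intensity with signal to noise over triplicate slides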
[7] = tested on: Chordin-like protein 2 (CHRDL2); assay: CHRDL2 small-molecule binders, primary screen, biochemical, small-molecule microarray, 635 nm fluorescence (AID 1126); conditions: small-molecule microarray binding, fluorescence 635 nm; higher = more signal;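 also: printed compound slides probed with Chrdl2 protein at 4 µg/mL for 1 h at 4 C; score merges 667 nm emission intensity with signal to noise over three replicate slides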
[8] = target: Concanavalin-A (Canavalia ensiformis) (UniProt P02866); assay: ConA small-molecule binders, primary screen, artefact control for SMM control protein annotation, biochemical, small-molecule microarray, Alexa647 label, 635 nm (AID 1127); conditions: ConA-A647 binding fluorescence, higher = more signal;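 also: z combines 667 nm emission intensity with signal-to-noise across three replicate slides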
Chain of Concanavalin-A (Canavalia ensiformis) (P02866 whole entry, looked up): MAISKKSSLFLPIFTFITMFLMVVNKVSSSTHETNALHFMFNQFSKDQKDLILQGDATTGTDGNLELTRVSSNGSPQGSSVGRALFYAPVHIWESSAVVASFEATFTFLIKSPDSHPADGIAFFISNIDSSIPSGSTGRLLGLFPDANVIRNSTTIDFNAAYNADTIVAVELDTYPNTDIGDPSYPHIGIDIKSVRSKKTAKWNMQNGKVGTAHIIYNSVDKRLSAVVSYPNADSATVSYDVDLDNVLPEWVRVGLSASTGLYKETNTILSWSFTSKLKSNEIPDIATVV

In the case of `O=C(CS)NCCCCCCNC(=O)[C@H]1C[C@H]2C(=O)N3CCC[C@H]3C(=O)N2[C@H]1c1ccc(O)cc1`, the composite z-score (Albumin (Bos taurus)) is reported as 0.11, the composite Z-score [1] is reported as 0.131 (inactive) and the composite z-score [2] is reported as 0.298. It also gave a composite z-score [3] of -0.147, a composite z-score [4] of 0.389 and a composite z-score [5] of -0.125. For the same molecule, the composite z-score [6] was -0.0269, the composite z-score (Sam68 (KHDRBS1)) was 0.557 and the composite z-score [7] was 0.257. It also gave a composite z-score [8] of 0.853.
For `C=CCOC(=O)[C@H]1[C@@H]2C(=O)O[C@@H](c3ccccc3)[C@@H](c3ccccc3)N2[C@@H](c2ccc(OCCOC(=O)[C@@H]3C[C@@H]4C(=O)NCC(=O)N4[C@@H]3c3ccc(O)cc3)cc2)[C@]12C(=O)Nc1ccc(I)cc12`, the composite z-score (Albumin (Bos taurus)) was 0.733, the composite Z-score [1] was 1.05 (inactive) and the composite z-score [2] was 0.0435. For the same molecule, the composite z-score [3] was -0.0583, the composite z-score [4] was 0.647 and the composite z-score [5] was 1.71. The composite z-score [6] was 0.888, the composite z-score (Sam68 (KHDRBS1)) was 1.3 and the composite z-score [7] was 1.09. It also gave a composite z-score [8] of 1.14.
In the case of `CN(C)CCCC[C@@H]1NC(=O)[C@H]2C[C@@H](C(=O)NCCCCCNC(=O)CS)[C@@H](c3ccc(O)cc3)N2C1=O`, the composite z-score (Albumin (Bos taurus)) is reported as 0.74, the composite Z-score [1] is reported as 0.157 (inactive) and the composite z-score [2] is reported as -0.374. The composite z-score [3] was -0.127, the composite z-score [4] was -0.204 and the composite z-score [5] was 0.268. The composite z-score [6] was -0.733, the composite z-score (Sam68 (KHDRBS1)) was -1.38 and the composite z-score [7] was -0.688. The composite z-score [8] was 0.734.
For `Cc1ccc([C@H]2C(C(=O)O)=C[C@@H](C(C)C)N2S(=O)(=O)c2ccc(C)cc2)cc1`, the composite z-score (Albumin (Bos taurus)) was 0.284, the composite Z-score [1] was -0.236 (inactive) and the composite z-score [2] was 0.0596. It also gave a composite z-score [3] of 0.0161, a composite z-score [4] of 0.772 and a composite z-score [5] of 2.86. The composite z-score [6] was -0.134, the composite z-score (Sam68 (KHDRBS1)) was 1.3 and the composite z-score [7] was -0.209. It also gave a composite z-score [8] of 0.555.
For `O=C1OCC=C[C@H]2OC34C=CCN(c5ccc6ccccc6c5)C(=O)[C@H]3N(CCO)C(=O)[C@@H]4[C@@H]12` (stereo not given in full), the composite z-score (Albumin (Bos taurus)) was -0.855, the composite Z-score [1] was 0.138 (inactive) and the composite z-score [2] was -0.172. For the same molecule, the composite z-score [3] was -0.115, the composite z-score [4] was 0.804 and the composite z-score [5] was 0.174. It also gave a composite z-score [6] of -0.532, a composite z-score (Sam68 (KHDRBS1)) of -0.873 and a composite z-score [7] of -2.08. For the same molecule, the composite z-score [8] was -0.681.
With `O=C1O[C@@H](c2ccccc2)[C@@H](c2ccccc2)N2[C@@H](c3ccc(O)cc3)[C@]3(C(=O)Nc4ccc(C#CCCO)cc43)[C@@H](C(=O)N3CCCCCCC3)[C@H]12` the composite z-score (Albumin (Bos taurus)) was -0.126, the composite Z-score [1] was 5.37 (inactive) and the composite z-score [2] was 1.3. For the same molecule, the composite z-score [3] was 0.612, the composite z-score [4] was 0.766 and the composite z-score [5] was 3.26. The composite z-score [6] was 0.991, the composite z-score (Sam68 (KHDRBS1)) was 1.16 and the composite z-score [7] was 1.43. For the same molecule, the composite z-score [8] was 0.884.
With `O=C1C2C=CC(C(O)CCc3ccccc3)N(Nc3ccccc3)C2C(=O)N1c1ccccc1` (stereo not given) the composite z-score (Albumin (Bos taurus)) was 0.861, the composite Z-score [1] was -0.107 (inactive) and the composite z-score [2] was 0.185. The composite z-score [3] was 0.0278, the composite z-score [4] was 0.65 and the composite z-score [5] was 2.82. For the same molecule, the composite z-score [6] was 0.899, the composite z-score (Sam68 (KHDRBS1)) was 1.3 and the composite z-score [7] was -0.788. The composite z-score [8] was 1.2.
With `CO[C@H]1O[C@H](CO)[C@@H](OC(=O)Nc2cccc(F)c2)[C@H](OC(=O)Nc2ccccc2-c2ccccc2)[C@@H]1OC(=O)Nc1ccccc1-c1ccccc1` the composite z-score (Albumin (Bos taurus)) was 0.914, the composite Z-score [1] was -0.116 (inactive) and the composite z-score [2] was 0.0479. For the same molecule, the composite z-score [3] was -0.0041, the composite z-score [4] was 0.385 and the composite z-score [5] was 2.56. It also gave a composite z-score [6] of 1, a composite z-score (Sam68 (KHDRBS1)) of 1.3 and a composite z-score [7] of -0.262. It also gave a composite z-score [8] of 1.23.
In the case of `C[C@]1(C(=O)NCC(F)(F)F)c2ccccc2C(=O)N(Cc2cc(F)cc(C(F)(F)F)c2)[C@H]1c1ccc(CO)cc1`, the composite z-score (Albumin (Bos taurus)) is reported as -0.385, the composite Z-score [1] is reported as -0.191 (inactive) and the composite z-score [2] is reported as -0.198. The composite z-score [3] was -0.135, the composite z-score [4] was 0.694 and the composite z-score [5] was 2.18. It also gave a composite z-score [6] of 0.87, a composite z-score (Sam68 (KHDRBS1)) of 1.11 and a composite z-score [7] of -0.115. The composite z-score [8] was 0.247.
For `COCCOC(=O)N1C(=O)[C@@]2(c3ccccc31)[C@H](c1ccc(O)cc1)N1[C@H](c3ccccc3)[C@H](c3ccccc3)OC(=O)[C@H]1[C@@H]2C(N)=O`, the composite z-score (Albumin (Bos taurus)) was 0.436, the composite Z-score [1] was 0.313 (inactive) and the composite z-score [2] was -0.27. The composite z-score [3] was -0.114, the composite z-score [4] was 0.711 and the composite z-score [5] was 0.531. For the same molecule, the composite z-score [6] was -0.0821, the composite z-score (Sam68 (KHDRBS1)) was -0.764 and the composite z-score [7] was -1.04. For the same molecule, the composite z-score [8] was 0.035.
For `O=C1c2ccccc2[C@@]2(Cc3ccccc3N(Cc3ccccc3)C2=O)[C@H](c2ccc(CO)cc2)N1Cc1ccccc1C(F)(F)F`, the composite z-score (Albumin (Bos taurus)) was 0.811, the composite Z-score [1] was -0.372 (inactive) and the composite z-score [2] was -0.128. It also gave a composite z-score [3] of -0.0705, a composite z-score [4] of 0.781 and a composite z-score [5] of 1.04. It also gave a composite z-score [6] of -0.381, a composite z-score (Sam68 (KHDRBS1)) of -1.31 and a composite z-score [7] of -1.5. It also gave a composite z-score [8] of -0.486.
